The source of these data is a collection of fitness landscapes (doi:10.1126/science.1257360).

Sequences and labels used below:
B1: PhoQ; a variant is named by its letters at X, in order, P23837 (parent)
chain: MKKLLRLFFPLSLRVRFLLATAAVVLVLSLAYGMVALIGYSVSFDKTTFRLLRGESNLFYTLAKWENNKLHVELPENIDKQSPTMTLIYDENGQLLWAQRDVPWLMKMIQPDWLKSNGFHEIEADVNDTSLLLSGDHSIQQQLQEVREDDDDAEMTHSVAVNVYPATSRMPKLTIVVVDTIPVELKSSYMVWSWFIYVLSANLLLVIPLLWVAAWWSLRPIEALAKEVRELEEHNRELLNPATTRELTSLVRNLNRLLKSERERYDKYRTTLTDLTHSLKTPLXXLQXXLRSLRSEKMSVSDAEPVMLEQISRISQQIGYYLHRASMRGGTLLSRELHPVAPLLDNLTSALNKVYQRKGVNISLDISPEISFVGEQNDFVEVMGNVLDNACKYCLEFVEISARQTDEHLYIVVEDDGPGIPLSKREVIFDRGQRVDTLRPGQGVGLAVAREITEQYEGKIVAGESMLGGARMEVIFGRQHSAPKDE

Over roughly 140,000 sequences, “enrichment ratio after two sorts for PhoP signalling” has its median near 0; the highest 2% begin near 11. Only a selection was taken, and the highest values are over-represented in it overall.

In this assay the parent is B1. The assay is described as follows: enrichment ratio after two sorts for PhoP signalling (ratio (wild type AVST 3.29)); higher = more functional. As to conditions: with PhoP (E. coli).
Consider TLSM, for which the enrichment ratio was 25.5.

Regarding PLSM, the enrichment ratio is at most 0.25.

Consider CLSM, for which the enrichment ratio worked out at 22.7.

For MNSM, the enrichment ratio came to 9.22.

Regarding SLSM, the enrichment ratio came to 8.94.

With IDFI, the enrichment ratio is at most 0.25.

As for NPDM, the enrichment ratio was at most 0.25.

Consider PIRV, for which the enrichment ratio is at most 0.25.

Turning to EGSN, the enrichment ratio was at most 0.25.

As to PKCK, the enrichment ratio is at most 0.25.

For the variant RLKF, the enrichment ratio is at most 0.25.

Regarding AIND, the enrichment ratio is at most 0.25.

On to GVLN, for which the enrichment ratio was determined as 10.1.

As for AISM, the enrichment ratio came out at 15.9.

As for AMSM, the enrichment ratio was found to be 15.1.

Take NMSM: the enrichment ratio is at most 0.25.

With KMSM, the enrichment ratio is at most 0.25.

Take AQSM: the enrichment ratio came out at 10.4.

As to ARSM, the enrichment ratio stood at 4.49.

Regarding KKSM, the enrichment ratio was at most 0.25.

Turning to AVSM, the enrichment ratio stood at 11.3.

As to ALSM, the enrichment ratio stood at 17.

On to WISM, for which the enrichment ratio was at most 0.25.

Regarding AVSF, the enrichment ratio is 9.87.

In the case of DRSF, the enrichment ratio is at most 0.25.

As for HYGV, the enrichment ratio was at most 0.25.

IFME: the enrichment ratio is at most 0.25.

Consider FRHK, for which the enrichment ratio was at most 0.25.

Take PAGH: the enrichment ratio is at most 0.25.

As to QFCS, the enrichment ratio is at most 0.25.

Regarding SPYV, the enrichment ratio was at most 0.25.

As to WPGT, the enrichment ratio is at most 0.25.

Regarding YLNI, the enrichment ratio is at most 0.25.

In the case of ANSM, the enrichment ratio came out at 16.6.

On to TISM, for which the enrichment ratio came to 27.4.

As to PLSF, the enrichment ratio is at most 0.25.

As to ALHF, the enrichment ratio was at most 0.25.

RISM: the enrichment ratio was at most 0.25.

Take ALSF: the enrichment ratio is 12.1.

As to ANSF, the enrichment ratio worked out at 5.47.

As to NISM, the enrichment ratio came to 0.899.

With EYYP, the enrichment ratio was at most 0.25.

On to PMHD, for which the enrichment ratio is at most 0.25.

As for APSK, the enrichment ratio was at most 0.25.

Take YWYS: the enrichment ratio is at most 0.25.

Regarding KTMK, the enrichment ratio is at most 0.25.

Take RNCC: the enrichment ratio was at most 0.25.

Regarding FSSQ, the enrichment ratio is at most 0.25.

On to QASQ, for which the enrichment ratio was 23.3.

Turning to QSSQ, the enrichment ratio is 11.3.

Consider KASQ, for which the enrichment ratio is at most 0.25.

Regarding KSSQ, the enrichment ratio is at most 0.25.

As to TSSQ, the enrichment ratio turned out to be 11.8.

Turning to QPSQ, the enrichment ratio is at most 0.25.

Regarding QASK, the enrichment ratio is at most 0.25.

For the variant TPSQ, the enrichment ratio is at most 0.25.

For the variant LWCS, the enrichment ratio was at most 0.25.

For KPGV, the enrichment ratio is at most 0.25.

With FAWD, the enrichment ratio is at most 0.25.

As for LEFH, the enrichment ratio was at most 0.25.

Consider ELWP, for which the enrichment ratio is at most 0.25.

MRDF: the enrichment ratio was at most 0.25.

On to TCQR, for which the enrichment ratio is 4.53.

For the variant MICH, the enrichment ratio came out at 2.87.

Consider MILH, for which the enrichment ratio came to 0.967.

In the case of MICC, the enrichment ratio was 29.6.

As for MQCC, the enrichment ratio was determined as 11.8.

Consider MQTH, for which the enrichment ratio was at most 0.25.

Take MQCI: the enrichment ratio turned out to be 1.41.

As to IQVR, the enrichment ratio was at most 0.25.

Consider NDHA, for which the enrichment ratio was at most 0.25.

For MDME, the enrichment ratio was at most 0.25.

Turning to RVHQ, the enrichment ratio is at most 0.25.

On to THNL, for which the enrichment ratio was 12.7.

Regarding NHNL, the enrichment ratio is at most 0.25.

As to NHNI, the enrichment ratio was at most 0.25.

With THNI, the enrichment ratio is 14.1.

For YHNL, the enrichment ratio is at most 0.25.

Consider SHNI, for which the enrichment ratio was found to be 8.22.

Turning to YPKW, the enrichment ratio was at most 0.25.

Take AGAF: the enrichment ratio was 3.66.

As to TPRL, the enrichment ratio is at most 0.25.

Consider AIGI, for which the enrichment ratio was determined as 11.8.

With VHGI, the enrichment ratio is at most 0.25.

Turning to YTGI, the enrichment ratio is at most 0.25.

Consider GHGI, for which the enrichment ratio was at most 0.25.

ANGI: the enrichment ratio stood at 22.1.

With MTGI, the enrichment ratio came to 11.7.

Turning to AHGI, the enrichment ratio is at most 0.25.

Turning to AGFP, the enrichment ratio is at most 0.25.

In the case of AGGI, the enrichment ratio came out at 12.9.

As to GNGI, the enrichment ratio was at most 0.25.

Take ANHA: the enrichment ratio was at most 0.25.

Regarding MTGD, the enrichment ratio is at most 0.25.

Regarding IIYR, the enrichment ratio was at most 0.25.

Turning to DKAR, the enrichment ratio was at most 0.25.

For LMEW, the enrichment ratio was at most 0.25.

As to VFIY, the enrichment ratio was at most 0.25.

Regarding ATGS, the enrichment ratio is 5.38.

In the case of TMFP, the enrichment ratio is at most 0.25.

With MMGI, the enrichment ratio was at most 0.25.

In the case of ATGI, the enrichment ratio stood at 13.1.

With TTGI, the enrichment ratio came out at 9.44.

For the variant TMGI, the enrichment ratio came out at 20.6.

Consider TSGI, for which the enrichment ratio stood at 12.8.

Regarding KCGI, the enrichment ratio is at most 0.25.

Take KSGI: the enrichment ratio was at most 0.25.

On to MGHD, for which the enrichment ratio was at most 0.25.

In the case of TSDS, the enrichment ratio came to 0.648.

As for FMNE, the enrichment ratio was at most 0.25.

With SRAQ, the enrichment ratio is at most 0.25.

In the case of QEAQ, the enrichment ratio was at most 0.25.

For NEAQ, the enrichment ratio was at most 0.25.

Consider SLAQ, for which the enrichment ratio was 3.9.

Regarding TEAQ, the enrichment ratio was 28.

As for SEAQ, the enrichment ratio was determined as 13.7.

For LILM, the enrichment ratio was at most 0.25.

For MPQI, the enrichment ratio is at most 0.25.

Turning to IQHE, the enrichment ratio was at most 0.25.

For EPTW, the enrichment ratio was at most 0.25.

As to NNAC, the enrichment ratio was at most 0.25.

Take GMAC: the enrichment ratio was at most 0.25.

SMAC: the enrichment ratio is 12.5.

For the variant NMAC, the enrichment ratio was at most 0.25.

Consider CMAC, for which the enrichment ratio came to 23.4.

In the case of SMPC, the enrichment ratio was at most 0.25.

For KMAC, the enrichment ratio is at most 0.25.

Take TMAC: the enrichment ratio was 28.2.

In the case of SMTC, the enrichment ratio turned out to be 8.15.

Turning to VQIW, the enrichment ratio is at most 0.25.

NELI: the enrichment ratio was at most 0.25.

In the case of MAEF, the enrichment ratio was at most 0.25.

As to RVFY, the enrichment ratio was at most 0.25.

On to SKNN, for which the enrichment ratio is at most 0.25.

Turning to NLIQ, the enrichment ratio is at most 0.25.

With CALN, the enrichment ratio turned out to be 65.

On to QILN, for which the enrichment ratio is at most 0.25.

For SALY, the enrichment ratio worked out at 11.8.

For NALY, the enrichment ratio is at most 0.25.

Take SAVT: the enrichment ratio turned out to be 0.95.

With SPLK, the enrichment ratio is at most 0.25.

Consider SALK, for which the enrichment ratio is 15.2.

Regarding SAAT, the enrichment ratio turned out to be 3.66.

On to NALN, for which the enrichment ratio is at most 0.25.

Take KYLK: the enrichment ratio is at most 0.25.

Turning to SALT, the enrichment ratio turned out to be 11.2.

Take KALY: the enrichment ratio was at most 0.25.

Take AFGW: the enrichment ratio is at most 0.25.

For the variant DHYR, the enrichment ratio is at most 0.25.

VAYT: the enrichment ratio is at most 0.25.

Regarding QIHG, the enrichment ratio was determined as 2.32.

For YSRD, the enrichment ratio is at most 0.25.

For NFVV, the enrichment ratio was at most 0.25.
